HIF-2a inh = blocks HIF-2a reporter activity. 786-0 RCC cells HIF-2a reporter, luciferase luminescence, overnight. inhibition, % at 18.8 µM. 0.72% of 360,000 active;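 active means inhibition of the luminescence signal of 40% or more relative to plate controls, in a single-dose primary screen at 18.75 µM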
TRPM1 prom inh = inhibitors of MITF-driven TRPM1 promoter in melanoma cells. SK-MEL-5 TRPM1 promoter luciferase, 24 h. inhibition, % at 12.5 µM. 0.83% of 330,000 active. AID 488899;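 active means mean inhibition across replicates of 60% or more, whatever share of single replicates reaches that level; inconclusive means some that reach 60%, reason not given; inactive means mean inhibition across replicates below 60%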
Peg3 promoter = inhibitors of Peg3 promoter. HeLa PEG-Prom luciferase reporter, luminescence, overnight. 1.7% of 360,000 active. inhibition, % at 20 µM;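 active means inhibition of at least 50% at 20 µM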
ABHD5-PLIN5 inh = ABHD5-PLIN5 protein interaction inhibition. Q00G26+Q8WTS1. Split G. princeps luciferase complementation, luminescence, 4 h. inhibition, % at 4 µM. 0.78% of 360,000 active. AID 602281;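 active means inhibition above the mean inhibition across every tested compound plus 3 SD, cut at about 22% in these data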;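 further: 0% = DMSO only wells and the 100% control is not disclosed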
Target sequence (Q00G26 whole entry, looked up): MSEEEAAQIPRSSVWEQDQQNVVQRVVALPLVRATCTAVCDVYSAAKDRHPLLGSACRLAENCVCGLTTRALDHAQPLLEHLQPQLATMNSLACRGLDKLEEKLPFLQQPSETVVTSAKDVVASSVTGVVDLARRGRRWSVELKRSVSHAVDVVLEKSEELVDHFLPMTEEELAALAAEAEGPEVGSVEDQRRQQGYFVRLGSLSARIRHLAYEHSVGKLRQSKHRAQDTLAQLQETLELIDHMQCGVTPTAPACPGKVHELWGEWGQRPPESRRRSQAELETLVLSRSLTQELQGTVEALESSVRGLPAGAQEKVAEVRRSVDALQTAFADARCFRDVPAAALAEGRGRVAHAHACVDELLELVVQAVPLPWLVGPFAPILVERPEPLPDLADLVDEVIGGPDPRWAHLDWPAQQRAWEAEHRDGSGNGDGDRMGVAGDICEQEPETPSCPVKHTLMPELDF
Target sequence (Q8WTS1 whole entry, looked up): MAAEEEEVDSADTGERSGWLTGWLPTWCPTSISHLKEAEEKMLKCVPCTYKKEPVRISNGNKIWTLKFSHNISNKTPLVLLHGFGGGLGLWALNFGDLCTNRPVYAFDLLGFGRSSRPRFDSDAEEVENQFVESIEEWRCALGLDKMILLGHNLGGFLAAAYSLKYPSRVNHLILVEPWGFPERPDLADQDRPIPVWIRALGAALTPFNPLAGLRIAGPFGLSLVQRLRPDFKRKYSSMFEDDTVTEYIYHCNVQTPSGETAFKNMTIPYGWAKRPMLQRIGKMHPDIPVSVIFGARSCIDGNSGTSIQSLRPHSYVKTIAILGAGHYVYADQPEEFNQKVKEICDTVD
CF NFkB inh = blocks PAF-induced NF-kB reporter in cystic fibrosis cells; KKLEB NF-kB-GFP reporter, GFP fluorescence overnight; inhibition, % at 5 µM; 0.86% of 360,000 active;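 active means at least 50% inhibition at 5 µM, scaled per plate between neutral and stimulator controls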;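 further: PAF is a Pseudomonas aeruginosa culture filtrate used as stimulus; plate controls were PAF-stimulated DMSO wells for no effect and unstimulated DMSO wells for full effect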
KKLEB cytotox = CF airway cell cytotoxicity counter-screen; activity change (cytotoxicity), % at 5 µM; AID 602141; KKLEB CF airway cells viability, ATPlite luminescence, overnight; hits give low values; cells stimulated with P. aeruginosa culture filtrate; 0.36% of 360,000 active;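 active means corrected activity change at or below -50% at 5 µM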
Starred values were filed as active, the others as inactive. An excerpt weighted towards active compounds, which were near 3% of everything screened.

Screening Cc1ccc(S(=O)(=O)N(C)C)cc1NC(=O)CN1C(=O)NC2(CCCc3ccccc32)C1=O (stereo unspecified) returned HIF-2a inh 18, TRPM1 prom inh -6, Peg3 promoter 9, ABHD5-PLIN5 inh 5, CF NFkB inh -15 and KKLEB cytotox 1.
Screening CSCCC(NC(=O)CCC(=O)OCC(=O)[C@@]1(O)CCC2[C@@H]3CCC4=CC(=O)C=C[C@]4(C)C3[C@@H](O)C[C@@]21C)C(=O)O (stereo partly specified) returned HIF-2a inh 2, TRPM1 prom inh -12, Peg3 promoter -15, ABHD5-PLIN5 inh -2, CF NFkB inh 72* and KKLEB cytotox 38.
Screening CCOc1cc(/C=N/N=C/c2ccc(O)c(OCC)c2)ccc1O returned HIF-2a inh -6, TRPM1 prom inh 14, Peg3 promoter 28, ABHD5-PLIN5 inh -10, CF NFkB inh 2 and KKLEB cytotox -8.
`COc1ccc(-c2nc(CS(=O)CC(=O)NCc3ccco3)c(C)o2)cc1` (stereo unspecified) gave HIF-2a inh -9, TRPM1 prom inh 18, Peg3 promoter -17, ABHD5-PLIN5 inh -5, CF NFkB inh -4 and KKLEB cytotox 4.
For O=C(N/N=C/c1cccs1)c1ccccn1 the results were HIF-2a inh -84, TRPM1 prom inh -48, Peg3 promoter -142, ABHD5-PLIN5 inh 1, CF NFkB inh -1 and KKLEB cytotox 15.
O=C(Nc1cccc(-c2nc3ccccc3[nH]2)c1)c1cccc(NC(=O)c2ccco2)c1 was read as HIF-2a inh -51, TRPM1 prom inh 87*, Peg3 promoter 104*, ABHD5-PLIN5 inh 5, CF NFkB inh 38 and KKLEB cytotox -59*.
Screening C=CCNCC(=O)N1N=C(c2ccc3ccccc3c2)CC1c1ccc(OC)cc1 (stereo unspecified) returned HIF-2a inh -34, TRPM1 prom inh -1, Peg3 promoter 66*, ABHD5-PLIN5 inh 16, CF NFkB inh 16 and KKLEB cytotox -12.
`Cc1ccc(NC(=O)C(OC(=O)c2ccc(C=O)cc2)c2ccccc2)cc1Cl` (stereo unspecified) gave HIF-2a inh -18, TRPM1 prom inh -17, Peg3 promoter -11, ABHD5-PLIN5 inh -3, CF NFkB inh 3 and KKLEB cytotox 17.
`Cc1cc(C)c2c(=N)c3ccccc3n(CCCCCCCCn3c4ccccc4c(=N)c4c(C)cc(C)nc43)c2n1` gave HIF-2a inh 0, TRPM1 prom inh 55, Peg3 promoter 105*, ABHD5-PLIN5 inh 10, CF NFkB inh -82 and KKLEB cytotox 8.
`CN1CCN(CCCNC(=O)c2ccc3c(Cl)c4c(nc3c2)CCCC4)CC1` gave HIF-2a inh -20, TRPM1 prom inh -17, Peg3 promoter 87*, ABHD5-PLIN5 inh 9, CF NFkB inh 1 and KKLEB cytotox 3.
`COc1ccc(C(Nc2cc(C)ccn2)c2ccc3ccc(C)nc3c2O)cc1` (stereo unspecified) gave HIF-2a inh 13, TRPM1 prom inh 14, Peg3 promoter 9, ABHD5-PLIN5 inh 9, CF NFkB inh 39 and KKLEB cytotox -29.
CC(C)c1ccc(/C=C2\SC(=S)N(CCC(=O)NCCCn3ccnc3)C2=O)cc1 was read as HIF-2a inh -25, TRPM1 prom inh -25, Peg3 promoter -277, ABHD5-PLIN5 inh 11, CF NFkB inh 8 and KKLEB cytotox -16.
For O=c1c(Cl)c(Cl)cnn1Cc1ccc(F)cc1 the results were HIF-2a inh 14, TRPM1 prom inh 81*, Peg3 promoter 74*, ABHD5-PLIN5 inh 2, CF NFkB inh 35 and KKLEB cytotox -5.
Cc1c(Cl)cccc1NC(=S)/C(=C(\[O-])c1ccc(Cl)s1)[n+]1ccccc1 was read as HIF-2a inh -10, TRPM1 prom inh 20, Peg3 promoter 58*, ABHD5-PLIN5 inh -4, CF NFkB inh -7 and KKLEB cytotox 9.
Screening CCOC(=O)C1(CCOC)CCN(Cc2ccc(C3CCCCO3)s2)CC1 (stereo unspecified) returned HIF-2a inh 11, TRPM1 prom inh 9, Peg3 promoter 1, ABHD5-PLIN5 inh -2, CF NFkB inh -4 and KKLEB cytotox -10.
For CCOc1ccc(/C=C/C(O)=C2/C(=O)N(C)C3(C)CC2c2ccccc2O3)cc1OC (stereo unspecified) the results were HIF-2a inh 62*, TRPM1 prom inh 35, Peg3 promoter 40, ABHD5-PLIN5 inh 13, CF NFkB inh 47 and KKLEB cytotox -14.
Screening O=C(CSc1nnc(-c2ccco2)c(-c2ccco2)n1)Nc1ccccc1 returned HIF-2a inh 10, TRPM1 prom inh -1, Peg3 promoter -4, ABHD5-PLIN5 inh 26*, CF NFkB inh -5 and KKLEB cytotox 1.
Screening CCOC1=C2CN(S(=O)(=O)c3ccc(C)cc3)C(c3ccc(CC)cc3)CC2n2c(=O)n(-c3ccccc3)c(=O)n2C1 (stereo unspecified) returned HIF-2a inh -9 and ABHD5-PLIN5 inh 7.

Source: PubChem BioAssay
